Inconclusive results are not listed. Where a call stands in place of a potency, no number is given. Calls of active or inactive are those of the source. Calls come from the whole dose curve; as a rule, active = well fitted curve in the direction sought with a large enough effect; inconclusive = small, poorly fitted or top-dose-only effect, or another doubt; inactive = no such curve, though single readings can be large; an effect the other way counts as inactive or inconclusive.

Assay [1] deals with Aldehyde dehydrogenase, mitochondrial (Homo sapiens) (UniProt P05091). As to the kind of experiment: qHTS for Inhibitors of the Aldehyde Dehydrogenase Family (ALDH2) Primary screen (AID 2061308). Note: nearly all actives have a fitted effect of over 55% in size. On the technique in general: In qHTS, concentration-response curves come from the screen itself.
The target in assay [2] is Retinaldehyde dehydrogenase 3 (Homo sapiens) (UniProt P47895). Nature of the assay: qHTS for Inhibitors of the Aldehyde Dehydrogenase Family (ALDH1A3) Primary screen (AID 2061315).

As for `Cc1ccc(C(=O)NCC(=O)OC(C(=O)Nc2cc(C(F)(F)F)ccc2Cl)c2ccccc2)cc1` (stereo unspecified), the Potency entry in assay [1] and in assay [2] was “inactive” in each case.
As for `CC(=O)Nc1sc2c(c1-c1ccc(-c3nn[nH]n3)cc1)CCNC2`, the Potency result in assay [1] and in assay [2] was “inactive” each time.
For the compound `O=C(Nc1ccc2sccc2c1)Nc1nnc(-c2cccnc2)s1`, the Potency result in assay [1] and in assay [2] was “inactive” each time.
In the case of `FC(F)(F)c1cccc(N2CCN(C(=S)Nc3ncnc4ccccc34)CC2)c1`, the Potency entry in assay [1] and in assay [2] was “inactive” in each case.
Turning to `O=C(OCC#CCSc1nnc(-c2cccc3ccccc23)o1)c1cnc[nH]1`, the Potency entry in assay [1] and in assay [2] was “inactive” each time.
As to `O=C1CCc2cc(S(=O)(=O)Nc3ccccc3F)ccc2N1`, the Potency result in assay [1] and in assay [2] was “inactive” each time.
On to `c1ccc(C2Nc3cccc4cccc(c34)N2)cc1`, for which the Potency result in assay [1] and in assay [2] was “inactive” in each case.
As to `NCCCCNc1ncnc2ccc(-c3ccc4c(c3)OCO4)cc12`, the Potency entry in assay [1] and in assay [2] was “inactive” throughout.
Take `COc1ccc(NC(=O)c2cnn3c(C)cc(C)nc23)cc1F`: the Potency result in assay [1] and in assay [2] was “inactive” in each case.
For `c1csc(CNc2ncnc3ccc(-c4ccc5c(c4)OCCO5)cc23)c1`, the Potency entry in assay [1] and in assay [2] was “inactive” in each case.
On to `CC(C)Oc1ccccc1C(=O)Nc1nc(-c2ccccc2)cs1`, for which the Potency entry in assay [1] and in assay [2] was “inactive” each time.
As for `O=C(OCC#CCSc1nnc(-c2cccc3ccccc23)o1)c1ccsc1`, the Potency result in assay [1] and in assay [2] was “inactive” throughout.
With `O=S(=O)(Nc1cnc2ccccc2c1)c1ccc(NCc2ccc(Br)cc2O)cc1`, the Potency result in assay [1] and in assay [2] was “inactive” throughout.
Turning to `COc1ccc(C2C3=C(N=CN(CCN4CCOCC4)C3N)Oc3ccccc32)cc1OC` (stereo unspecified), the Potency entry in assay [1] and in assay [2] was “inactive” each time.
As for `O=[S+]([O-])(Nc1ccc(N2CCNCC2)cc1)c1ccc(NCc2ccc(Br)cc2O)cc1`, the Potency entry in assay [1] and in assay [2] was “inactive” in each case.
For `FC(F)(F)c1ccc(CSc2nc3ncc(Br)cc3[nH]2)cc1`, the Potency result in assay [1] and in assay [2] was “inactive” throughout.
With `C=C(C)C(=O)O[C@H]1[C@H]2C(=C)C(=O)O[C@@H]2C[C@@H](C)[C@@H]2O[C@@H]2C(=O)[C@](C)(O)[C@@H]1OC(=O)C(=C)C`, the Potency result in assay [1] and in assay [2] was “inactive” throughout.
Consider `O=C1CCCC2=C1C(c1cccnc1)N=C(Nc1nc3ccccc3o1)N2` (stereo unspecified), for which the Potency result in assay [1] and in assay [2] was “inactive” in each case.
As to `Fc1ccc(-c2nc(CCCCSc3nnc(-c4cccc5ccccc45)o3)no2)cc1`, the Potency entry in assay [1] and in assay [2] was “inactive” each time.
In the case of `O=C(Nc1cccc(-c2nn3c(=O)cc(N4CCNCC4)nc3s2)c1)C1CCNCC1`, the Potency result in assay [1] and in assay [2] was “inactive” each time.
`Cc1ccccc1C(=O)N1CCc2cc(-c3nc(NC(=O)Cc4ccc5c(c4)OCCO5)sc3C)ccc21`: the Potency entry in assay [1] and in assay [2] was “inactive” throughout.
With `Cc1ccc(C(=O)Nc2ccc(N3CCCCC3)cc2)cc1`, the Potency entry in assay [1] and in assay [2] was “inactive” throughout.
Turning to `O=C(O)c1ccccc1-c1noc(-c2ccccc2F)n1`, the Potency result in assay [1] and in assay [2] was “inactive” in each case.
As for `Cc1cc(NS(=O)(=O)c2ccc(NC(=O)C(C)(C)c3ccc(Cl)c(Cl)c3)cc2)no1`, the Potency result in assay [1] and in assay [2] was “inactive” each time.
On to `CC1=C(C(=O)Nc2nc3ccccc3s2)C(c2nn(C)cc2Cl)N=C(Nc2nc3ccccc3o2)N1` (stereo unspecified), for which the Potency result in assay [1] and in assay [2] was “inactive” throughout.
In the case of `Cc1ccc(NS(=O)(=O)c2ccc3c(ccn3C)c2)cc1C`, the Potency entry in assay [1] and in assay [2] was “inactive” each time.
Turning to `COc1cc(O)c(C(CC(=O)N2CCCC(c3nc4ccccc4o3)C2)c2ccc3c(c2)OCO3)c(OC)c1` (stereo unspecified), the Potency result in assay [1] and in assay [2] was “inactive” in each case.
On to `Cc1ccc(NS(=O)(=O)c2cc3c(cc2C)OCC(=O)N3)cc1C`, for which the Potency entry in assay [1] and in assay [2] was “inactive” each time.
As for `CCOc1ccc(CCNC(=O)C2(c3ccccc3)CC2)cc1OCC`, the Potency entry in assay [1] and in assay [2] was “inactive” in each case.
For the compound `O=C(O)c1ccc(-c2ccc3ncnc(NCc4nccs4)c3c2)o1`, the Potency entry in assay [1] and in assay [2] was “inactive” each time.
In the case of `Cc1cc(C)nc(NC(=S)N2CCN(c3ccc(Cl)cc3F)CC2)c1`, the Potency result in assay [1] and in assay [2] was “inactive” each time.
Consider `C#CCCC(=O)Nc1sc2c(c1-c1nc3ccccc3s1)CCN(C(C)C)C2`, for which the Potency result in assay [1] and in assay [2] was “inactive” in each case.
For `O=S(=O)(Nc1cnc2ccccc2c1)c1ccc(NCc2cccc(Cl)c2O)cc1`, the Potency result in assay [1] and in assay [2] was “inactive” each time.
On to `Cc1ccnc(NC(=O)N2CCN(c3cccc(C(F)(F)F)c3)CC2)c1`, for which the Potency entry in assay [1] and in assay [2] was “inactive” throughout.
As to `O=C(O)c1cccc(S(=O)(=O)N2CCN(S(=O)(=O)c3ccc4c(c3)OCCO4)CC2)c1`, the Potency result in assay [1] and in assay [2] was “inactive” in each case.
Consider `Cc1cnc(-c2ccccc2C(C)C)nc1NCc1ccc(-c2ccc(F)nc2)cc1`, for which the Potency entry in assay [1] and in assay [2] was “inactive” in each case.
As to `Cn1nnnc1Sc1ncnc2scc(-c3ccc4ccccc4c3)c12`, the Potency entry in assay [1] and in assay [2] was “inactive” each time.
With `CC1(C)CCCC2(C)C1C(OC(=O)/C=C/C=C/C=O)C=C1COC(=O)C12O` (stereo unspecified), the Potency result in assay [1] and in assay [2] was “inactive” throughout.
For `COc1cc(F)c(S(=O)(=O)N2CCCN(S(=O)(=O)c3cccc(N)c3)CC2)c(F)c1`, the Potency entry in assay [1] and in assay [2] was “inactive” in each case.
Regarding `O=S(=O)(c1ccc(F)cc1)N1CCN(S(=O)(=O)c2ccc3c(c2)OCCO3)CC1`, the Potency result in assay [1] and in assay [2] was “inactive” in each case.
For the compound `Cc1cc2c(s1)c1cnn(Cc3cccc(C(F)(F)F)c3)c(=O)c1n2C`, the Potency entry in assay [1] and in assay [2] was “inactive” each time.
Take `COc1ccc(C2Nc3ccccc3C(=O)N2Cc2cccc(OC)c2OC)cc1COc1c(C)cc(NC(C)=O)cc1C` (stereo unspecified): the Potency result in assay [1] and in assay [2] was “inactive” throughout.
In the case of `Cc1cc(NC(=O)Nc2nnc(-c3ccncc3)s2)ccc1F`, the Potency result in assay [1] and in assay [2] was “inactive” in each case.
In the case of `COc1ccccc1-c1nc(NCc2ccc(-c3cccnc3)cc2)c2ccccc2n1`, the Potency entry in assay [1] and in assay [2] was “inactive” in each case.
As for `O=C(Oc1cccnc1)c1cccs1`, the Potency entry in assay [1] and in assay [2] was “inactive” each time.
For the compound `COc1ccc(C(=O)O[C@H]2C=COC=C3C=C4C(=O)N(C)C(=S)C(=O)N4[C@@H]32)cc1Oc1cc(C=O)ccc1O`, the Potency entry in assay [1] and in assay [2] was “inactive” in each case.
Take `CCOC(=O)CC(=O)Nc1ncnc2c1C(c1ccccc1)c1c(ccc3ccccc13)O2` (stereo unspecified): the Potency entry in assay [1] and in assay [2] was “inactive” throughout.
In the case of `O=C1CCCC2=C1C(c1[nH]ncc1Cl)NC(=NCc1cccnc1)N2` (stereo unspecified), the Potency entry in assay [1] and in assay [2] was “inactive” each time.
For the compound `Cc1cccc(-n2cnc3cc(C(=O)N4CCCC(C(C)C)C4)ccc32)c1` (stereo unspecified), the Potency result in assay [1] and in assay [2] was “inactive” throughout.
Regarding `Cc1ccc(S(=O)(=O)Nc2cnccc2C(=O)Nc2nc(-c3ccc(Cl)cc3)cs2)cc1`, the Potency entry in assay [1] and in assay [2] was “inactive” in each case.
Regarding `Cn1c2cc(C=O)sc2c2cnn(Cc3ccccc3F)c(=O)c21`, the Potency entry in assay [1] and in assay [2] was “inactive” in each case.
For `Cc1ccc2oc(NC3=NC4(CCCC4)C4=C(CCCC4=O)N3)nc2c1`, the Potency result in assay [1] and in assay [2] was “inactive” each time.
As for `C/C=C1\[C@H](O[C@@H]2O[C@H](CO)[C@@H](O)[C@H](O)[C@H]2O)OC=C2C(=O)OCCc3ccc(O)c(c3)Oc3ccc(cc3)CCOC(=O)C[C@H]21`, the Potency entry in assay [1] and in assay [2] was “inactive” each time.
Regarding `O=S(=O)(NCC1CC1)c1ccc(Nc2nccc(N3CCCc4cc(O)ccc43)n2)cc1`, the Potency result in assay [1] and in assay [2] was “inactive” throughout.
Take `Cc1ccc(S(=O)(=O)Nc2ccccc2C(=O)Nc2ccc(-c3ccccc3)nn2)cc1`: the Potency result in assay [1] and in assay [2] was “inactive” each time.
On to `O=C(Nc1ccc(S(=O)(=O)Nc2nccs2)cc1)c1cccc2ccccc12`, for which the Potency result in assay [1] and in assay [2] was “inactive” each time.
`Cc1cnc(-c2ccccc2C(F)F)nc1NCC1CN(c2cnccn2)C1`: the Potency entry in assay [1] and in assay [2] was “inactive” in each case.
In the case of `Cc1cc(-c2ccccc2)nc2c(C(=O)Nc3ccc4c(c3)CCC4)cnn12`, the Potency entry in assay [1] and in assay [2] was “inactive” in each case.
Take `N=c1c2c(ccn1CCc1ccccc1)Oc1ccc3ccccc3c1C2c1ccccc1` (stereo unspecified): the Potency entry in assay [1] and in assay [2] was “inactive” each time.
With `O=c1c2ccc(F)cc2nc2sc(Nc3ccc4c(c3)CCC4)nn12`, the Potency result in assay [1] and in assay [2] was “inactive” each time.
`COc1ccc(CNC(=O)c2nc(S(=O)(=O)Cc3ccccc3)ncc2Cl)cc1`: the Potency result in assay [1] and in assay [2] was “inactive” in each case.
Take `O=C1c2ccccc2C(=O)N1c1ccc2ncccc2c1`: the Potency entry in assay [1] and in assay [2] was “inactive” throughout.
Consider `Cc1ccc(S(=O)(=O)Nc2cnccc2C(=O)Nc2ccc(-c3nc4ccccc4[nH]3)cc2)cc1`, for which the Potency entry in assay [1] and in assay [2] was “inactive” in each case.
For `C=C(C(=O)O)[C@H]1C[C@]2(C)C(=O)CC[C@]23O[C@H]1C[C@@H]3C`, the Potency entry in assay [1] and in assay [2] was “inactive” in each case.
On to `CCCCNc1nc(C)nc2c1nc(-c1ccccc1)n2CCN1CCCC1`, for which the Potency result in assay [1] and in assay [2] was “inactive” each time.
As to `Cc1cccc(-n2cnc3cc(C(=O)N4CCC(Cc5ccccc5)CC4)ccc32)c1`, the Potency result in assay [1] and in assay [2] was “inactive” throughout.
Regarding `Cc1cc2c(s1)c1cnn(Cc3ccc(F)cc3Cl)c(=O)c1n2C`, the Potency entry in assay [1] and in assay [2] was “inactive” throughout.
For the compound `CCCCN(C)C(=O)Cn1nc(-c2ccc(C(F)(F)F)cc2)ccc1=O`, the Potency entry in assay [1] and in assay [2] was “inactive” each time.

The record behind these values is PubChem BioAssay (NCATS).
